Assay results: the supplement of paper PMC10849652
Of roughly 8,800 targets only a part is listed; those with a hit were picked by preference. About 0.5% of all pairs of compound and target were hits.

What was measured:
Experiment in all cases: log2 fold change, soluble protein after heating vs DMSO (PISA); higher = thermal stabilisation; K562 lysate, 10 uM; active = over 0.2 and 3.5 SD of the protein, either way, in both replicates (recomputed)
ibrutinib = compound: C=CC(=O)N1CCC[C@@H](n2nc(-c3ccc(Oc4ccccc4)cc3)c3c(N)ncnc32)C1 [ibrutinib]
Outline: (§1)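 Thermal stability, expressed as log-two fold change relative to solvent controls, is given from duplicates. Crude K562 extract in PBS pH 7.4 with 1 mM MgCl2, at 1 mg/mL protein, was treated with 10 μM compound for 30 min and heated in aliquots for 3 min across 48°C-58°C. After pooling, adjustment to 0.5% NP-40 at 4°C and centrifugation at 21,000xg for 90 min, supernatant protein was measured by TMTpro 16plex LC-MS/MS with channel sums equalised.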

[1] = compound: CC(=O)c1cnc2ccc(-c3cc(Cl)c(O)c(Cl)c3)nc2c1N[C@H]1CC[C@H](CN(C)C)CC1
Outline: as §1

ralimetinib = compound: CC(C)(C)Cn1c(N)nc2ccc(-c3[nH]c(C(C)(C)C)nc3-c3ccc(F)cc3)nc21 [ralimetinib]
Outline: as §1

[2] = compound: CC(C)(O)CC(=O)NCCn1ccc2ncnc(Nc3ccc(Oc4cccc(C(F)(F)F)c4)c(Cl)c3)c21
Outline: as §1

[3] = compound: CC(C)C1=C2N=C(C=C(N2N=C1)NCC3=CC=CC=C3)NCCCCCCN
Outline: as §1

[4] = compound: CC1=C(C(CC(=O)N1)C2=CC=C(C=C2)C(F)(F)F)C(=O)NC3=C(C=C4C(=C3)C=NN4)F
Outline: as §1

[5] = compound: CC1=C(C2=C(C=C1)C(=O)C3=CC=CC=C3N2CCCN)C
Outline: as §1

[6] = compound: CC1=C(C=C(C=C1)NC(=O)C2=CC(=CC=C2)C(C)(C)C#N)NC3=CC4=C(C=C3)N=CN(C4=O)C
Outline: as §1

[7] = compound: CC1=C(C=C(C=C1)NC(=O)C2=CC(=CC=C2)N(C)C)NC(=O)C3=CC=C(C=C3)O
Outline: as §1

[8] = compound: CC1=CC=C(C=C1)SC2=C3C=C(SC3=CN=C2)C(=O)N
Outline: as §1

vemurafenib = compound: CCCS(=O)(=O)Nc1ccc(F)c(C(=O)c2c[nH]c3ncc(-c4ccc(Cl)cc4)cc23)c1F [vemurafenib]
Outline: as §1

[9] = compound: CCCS(=O)(=O)Nc1ccc(F)c(C(=O)c2c[nH]c3ncc(Cl)cc23)c1F
Outline: as §1

barasertib = compound: CCN(CCCOc1ccc2c(Nc3cc(CC(=O)Nc4cccc(F)c4)[nH]n3)ncnc2c1)CCOP(=O)(O)O [barasertib]
Outline: as §1

[10] = compound: CC[C@@H]1C(=O)N(C)c2cnc(Nc3ccc(C(=O)NC4CCN(C)CC4)cc3OC)nc2N1C1CCCC1
Outline: as §1

volasertib = compound: CC[C@@H]1C(=O)N(C)c2cnc(Nc3ccc(C(=O)N[C@H]4CC[C@H](N5CCN(CC6CC6)CC5)CC4)cc3OC)nc2N1C(C)C [volasertib]
Outline: as §1

[11] = compound: CCn1c(C(=O)N(C2CC2)C2CC2)cc2c3c(ncn3C)c(Nc3cc(C)n(C)n3)nc21
Outline: as §1

[12] = compound: CCn1cc(-c2ccnc3[nH]c(-c4cccc(CN(C)C)c4)cc23)c(-c2ccc(NC(=O)N(C)C)cc2)n1
Outline: as §1

[13] = compound: CN1CCC(CNc2ccc3ncc(-c4cccc(OC(F)(F)F)c4)n3n2)CC1
Outline: as §1

saracatinib = compound: CN1CCN(CCOc2cc(OC3CCOCC3)c3c(Nc4c(Cl)ccc5c4OCO5)ncnc3c2)CC1 [saracatinib]
Outline: as §1

sotrastaurin = compound: CN1CCN(c2nc(C3=C(c4c[nH]c5ccccc45)C(=O)NC3=O)c3ccccc3n2)CC1 [sotrastaurin]
Outline: as §1

Measured: log2 fold change

EIF3I (UniProt Q13347)
Chain of UniProt Q13347 (Q13347 whole entry, looked up): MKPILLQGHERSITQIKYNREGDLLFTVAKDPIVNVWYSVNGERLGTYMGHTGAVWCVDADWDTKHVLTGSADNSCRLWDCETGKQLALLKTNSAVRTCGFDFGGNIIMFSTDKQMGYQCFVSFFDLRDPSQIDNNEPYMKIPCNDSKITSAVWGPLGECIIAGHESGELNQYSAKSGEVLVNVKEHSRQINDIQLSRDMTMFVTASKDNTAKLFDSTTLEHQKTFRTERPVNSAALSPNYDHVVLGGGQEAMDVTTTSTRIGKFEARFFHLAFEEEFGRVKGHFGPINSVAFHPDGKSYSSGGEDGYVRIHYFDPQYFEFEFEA
inactive: ibrutinib 0.018 | [1] -0.019 | ralimetinib 0.035 | [2] 0.046 | [3] 0.032 | [4] 0.003 | [5] 0.013 | [6] 0.009 | [7] 0.056 | [8] 0.022 | vemurafenib 0.017 | [9] 0.025 | barasertib 0.017 | [10] -0.113 | volasertib -0.078 | [11] 0.011 | [12] -0.034 | [13] -0.03 | saracatinib -0.008 | sotrastaurin 0.027

GABPB1 (UniProt Q06547)
inactive: ibrutinib -0.106 | [1] -0.012 | ralimetinib 0.021 | [2] 0.014 | [3] 0 | [4] 0.013 | [5] -0.026 | [6] 0.003 | [7] 0.071 | [8] 0.024 | vemurafenib -0.05 | [9] 0.01 | barasertib 0.014 | [10] -0.024 | volasertib 0.025 | [11] 0.006 | [12] 0.193 | [13] -0.199 | saracatinib 0.057 | sotrastaurin 0.023

G6PD isoform 2 (UniProt P11413)
Chain of UniProt P11413 (P11413 whole entry, looked up): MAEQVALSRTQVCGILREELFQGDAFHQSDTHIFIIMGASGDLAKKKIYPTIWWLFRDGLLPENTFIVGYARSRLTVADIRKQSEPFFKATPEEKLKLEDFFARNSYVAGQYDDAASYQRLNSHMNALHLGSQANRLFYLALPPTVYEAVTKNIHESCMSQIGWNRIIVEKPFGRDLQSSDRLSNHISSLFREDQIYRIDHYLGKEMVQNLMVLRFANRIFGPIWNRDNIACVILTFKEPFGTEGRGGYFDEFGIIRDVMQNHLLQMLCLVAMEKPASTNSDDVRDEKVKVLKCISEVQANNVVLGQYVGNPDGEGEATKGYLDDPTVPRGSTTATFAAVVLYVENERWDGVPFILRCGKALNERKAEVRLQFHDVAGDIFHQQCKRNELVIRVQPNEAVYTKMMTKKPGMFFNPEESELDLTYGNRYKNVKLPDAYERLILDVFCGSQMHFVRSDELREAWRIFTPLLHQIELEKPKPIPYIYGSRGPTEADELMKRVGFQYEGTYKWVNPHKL
inactive: ibrutinib -0.006 | [1] 0.001 | ralimetinib 0.023 | [2] 0.012 | [3] 0.018 | [4] -0.02 | [5] 0.045 | [6] -0.002 | [7] 0.024 | [8] 0.003 | vemurafenib 0.003 | [9] 0.008 | barasertib -0.029 | [10] -0.02 | volasertib -0.061 | [11] 0.016 | [12] 0.063 | [13] -0.04 | saracatinib 0.032 | sotrastaurin -0.017

FXR1 (UniProt P51114)
inactive: ibrutinib 0.023 | [1] -0.011 | ralimetinib -0.017 | [2] 0.032 | [3] 0.002 | [4] 0.014 | [5] -0.006 | [6] -0.01 | [7] 0.02 | [8] 0.016 | vemurafenib -0.047 | [9] 0.009 | barasertib 0.01 | [10] -0.036 | volasertib -0.022 | [11] 0.018 | [12] -0.107 | [13] 0.012 | saracatinib -0.036 | sotrastaurin -0.011

GALK1 isoform 2 (UniProt P51570)
Chain of UniProt P51570 (P51570 whole entry, looked up): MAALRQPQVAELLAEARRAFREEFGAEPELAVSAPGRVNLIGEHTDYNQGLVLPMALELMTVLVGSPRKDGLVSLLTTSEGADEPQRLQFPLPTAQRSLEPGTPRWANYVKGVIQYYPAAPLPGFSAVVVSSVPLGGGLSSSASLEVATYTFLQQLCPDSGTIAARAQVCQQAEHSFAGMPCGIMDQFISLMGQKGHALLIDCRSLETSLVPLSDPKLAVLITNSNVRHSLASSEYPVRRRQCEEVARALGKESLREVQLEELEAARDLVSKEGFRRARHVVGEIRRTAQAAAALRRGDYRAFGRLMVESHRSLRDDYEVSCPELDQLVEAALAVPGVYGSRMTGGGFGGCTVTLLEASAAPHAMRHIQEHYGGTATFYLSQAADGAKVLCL
inactive: ibrutinib 0.002 | [1] 0.032 | ralimetinib -0.013 | [2] -0.001 | [3] -0.006 | [4] -0.021 | [5] -0.026 | [6] 0.002 | [7] -0.001 | [8] 0.04 | vemurafenib 0.024 | [9] 0.01 | barasertib 0.031 | [10] 0.003 | volasertib -0.054 | [11] -0.009 | [12] 0.085 | [13] -0.055 | saracatinib -0.011 | sotrastaurin 0.031

EPRS (UniProt P07814)
Chain of UniProt P07814 (P07814 whole entry, looked up): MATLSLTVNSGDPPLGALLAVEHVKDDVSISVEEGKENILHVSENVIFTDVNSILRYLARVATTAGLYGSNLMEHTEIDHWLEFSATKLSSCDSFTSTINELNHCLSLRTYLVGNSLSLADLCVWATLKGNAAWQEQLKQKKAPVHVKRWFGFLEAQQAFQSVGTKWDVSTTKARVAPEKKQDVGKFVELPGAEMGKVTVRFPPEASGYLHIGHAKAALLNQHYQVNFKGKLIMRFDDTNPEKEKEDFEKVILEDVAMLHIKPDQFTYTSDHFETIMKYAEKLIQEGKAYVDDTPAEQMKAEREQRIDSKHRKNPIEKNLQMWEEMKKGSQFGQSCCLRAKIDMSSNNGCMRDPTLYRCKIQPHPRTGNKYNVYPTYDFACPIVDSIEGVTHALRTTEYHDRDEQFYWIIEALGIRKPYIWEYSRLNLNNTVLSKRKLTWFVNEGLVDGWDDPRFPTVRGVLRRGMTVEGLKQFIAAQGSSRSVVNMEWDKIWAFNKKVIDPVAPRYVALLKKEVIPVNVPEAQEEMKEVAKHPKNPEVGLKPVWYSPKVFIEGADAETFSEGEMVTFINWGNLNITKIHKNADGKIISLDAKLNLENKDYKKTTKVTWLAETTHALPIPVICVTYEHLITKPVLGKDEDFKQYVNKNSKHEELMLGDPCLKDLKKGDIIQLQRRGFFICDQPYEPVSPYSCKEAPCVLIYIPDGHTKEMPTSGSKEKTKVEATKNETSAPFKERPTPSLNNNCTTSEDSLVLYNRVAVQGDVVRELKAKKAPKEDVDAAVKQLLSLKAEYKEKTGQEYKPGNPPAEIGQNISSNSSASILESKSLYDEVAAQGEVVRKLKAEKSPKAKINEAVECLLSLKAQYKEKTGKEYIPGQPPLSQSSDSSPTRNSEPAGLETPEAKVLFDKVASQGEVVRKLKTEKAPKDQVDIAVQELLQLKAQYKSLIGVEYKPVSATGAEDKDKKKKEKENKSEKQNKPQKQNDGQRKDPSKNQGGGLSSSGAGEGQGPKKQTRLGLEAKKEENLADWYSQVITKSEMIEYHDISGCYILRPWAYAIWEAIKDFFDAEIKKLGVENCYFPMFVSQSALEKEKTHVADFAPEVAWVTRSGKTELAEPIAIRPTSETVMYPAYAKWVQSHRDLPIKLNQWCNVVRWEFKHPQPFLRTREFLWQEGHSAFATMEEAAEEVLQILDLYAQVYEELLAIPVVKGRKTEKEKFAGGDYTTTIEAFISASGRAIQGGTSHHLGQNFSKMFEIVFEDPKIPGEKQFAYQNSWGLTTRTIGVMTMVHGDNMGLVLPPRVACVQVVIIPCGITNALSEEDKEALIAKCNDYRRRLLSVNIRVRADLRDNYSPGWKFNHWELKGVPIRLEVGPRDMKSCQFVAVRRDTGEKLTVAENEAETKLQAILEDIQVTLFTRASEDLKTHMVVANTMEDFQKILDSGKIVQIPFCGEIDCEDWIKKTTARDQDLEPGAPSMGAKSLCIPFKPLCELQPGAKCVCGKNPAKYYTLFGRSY
inactive: ibrutinib -0.018 | [1] 0.002 | ralimetinib 0.01 | [2] 0.026 | [3] 0.02 | [4] -0.014 | [5] 0.02 | [6] -0.004 | [7] 0.046 | [8] 0.019 | vemurafenib 0.01 | [9] -0.001 | barasertib 0.001 | [10] -0.077 | volasertib -0.068 | [11] 0.024 | [12] -0.025 | [13] -0.035 | saracatinib 0.014 | sotrastaurin 0.02

FBXO38 (UniProt Q6PIJ6)
inactive: ibrutinib -0.042 | [1] 0.063 | ralimetinib 0.083 | [2] 0.009 | [3] -0.078 | [4] -0.037 | [5] -0.073 | [6] -0.098 | [7] 0.009 | [8] 0.175 | vemurafenib -0.042 | [9] -0.024 | barasertib 0.052 | [10] -0.121 | volasertib 0.037 | [11] 0.028 | [12] 0.006 | [13] 0.036 | saracatinib -0.039 | sotrastaurin 0.027

ESPL1 (UniProt Q14674)
Chain of UniProt Q14674 (Q14674 whole entry, looked up): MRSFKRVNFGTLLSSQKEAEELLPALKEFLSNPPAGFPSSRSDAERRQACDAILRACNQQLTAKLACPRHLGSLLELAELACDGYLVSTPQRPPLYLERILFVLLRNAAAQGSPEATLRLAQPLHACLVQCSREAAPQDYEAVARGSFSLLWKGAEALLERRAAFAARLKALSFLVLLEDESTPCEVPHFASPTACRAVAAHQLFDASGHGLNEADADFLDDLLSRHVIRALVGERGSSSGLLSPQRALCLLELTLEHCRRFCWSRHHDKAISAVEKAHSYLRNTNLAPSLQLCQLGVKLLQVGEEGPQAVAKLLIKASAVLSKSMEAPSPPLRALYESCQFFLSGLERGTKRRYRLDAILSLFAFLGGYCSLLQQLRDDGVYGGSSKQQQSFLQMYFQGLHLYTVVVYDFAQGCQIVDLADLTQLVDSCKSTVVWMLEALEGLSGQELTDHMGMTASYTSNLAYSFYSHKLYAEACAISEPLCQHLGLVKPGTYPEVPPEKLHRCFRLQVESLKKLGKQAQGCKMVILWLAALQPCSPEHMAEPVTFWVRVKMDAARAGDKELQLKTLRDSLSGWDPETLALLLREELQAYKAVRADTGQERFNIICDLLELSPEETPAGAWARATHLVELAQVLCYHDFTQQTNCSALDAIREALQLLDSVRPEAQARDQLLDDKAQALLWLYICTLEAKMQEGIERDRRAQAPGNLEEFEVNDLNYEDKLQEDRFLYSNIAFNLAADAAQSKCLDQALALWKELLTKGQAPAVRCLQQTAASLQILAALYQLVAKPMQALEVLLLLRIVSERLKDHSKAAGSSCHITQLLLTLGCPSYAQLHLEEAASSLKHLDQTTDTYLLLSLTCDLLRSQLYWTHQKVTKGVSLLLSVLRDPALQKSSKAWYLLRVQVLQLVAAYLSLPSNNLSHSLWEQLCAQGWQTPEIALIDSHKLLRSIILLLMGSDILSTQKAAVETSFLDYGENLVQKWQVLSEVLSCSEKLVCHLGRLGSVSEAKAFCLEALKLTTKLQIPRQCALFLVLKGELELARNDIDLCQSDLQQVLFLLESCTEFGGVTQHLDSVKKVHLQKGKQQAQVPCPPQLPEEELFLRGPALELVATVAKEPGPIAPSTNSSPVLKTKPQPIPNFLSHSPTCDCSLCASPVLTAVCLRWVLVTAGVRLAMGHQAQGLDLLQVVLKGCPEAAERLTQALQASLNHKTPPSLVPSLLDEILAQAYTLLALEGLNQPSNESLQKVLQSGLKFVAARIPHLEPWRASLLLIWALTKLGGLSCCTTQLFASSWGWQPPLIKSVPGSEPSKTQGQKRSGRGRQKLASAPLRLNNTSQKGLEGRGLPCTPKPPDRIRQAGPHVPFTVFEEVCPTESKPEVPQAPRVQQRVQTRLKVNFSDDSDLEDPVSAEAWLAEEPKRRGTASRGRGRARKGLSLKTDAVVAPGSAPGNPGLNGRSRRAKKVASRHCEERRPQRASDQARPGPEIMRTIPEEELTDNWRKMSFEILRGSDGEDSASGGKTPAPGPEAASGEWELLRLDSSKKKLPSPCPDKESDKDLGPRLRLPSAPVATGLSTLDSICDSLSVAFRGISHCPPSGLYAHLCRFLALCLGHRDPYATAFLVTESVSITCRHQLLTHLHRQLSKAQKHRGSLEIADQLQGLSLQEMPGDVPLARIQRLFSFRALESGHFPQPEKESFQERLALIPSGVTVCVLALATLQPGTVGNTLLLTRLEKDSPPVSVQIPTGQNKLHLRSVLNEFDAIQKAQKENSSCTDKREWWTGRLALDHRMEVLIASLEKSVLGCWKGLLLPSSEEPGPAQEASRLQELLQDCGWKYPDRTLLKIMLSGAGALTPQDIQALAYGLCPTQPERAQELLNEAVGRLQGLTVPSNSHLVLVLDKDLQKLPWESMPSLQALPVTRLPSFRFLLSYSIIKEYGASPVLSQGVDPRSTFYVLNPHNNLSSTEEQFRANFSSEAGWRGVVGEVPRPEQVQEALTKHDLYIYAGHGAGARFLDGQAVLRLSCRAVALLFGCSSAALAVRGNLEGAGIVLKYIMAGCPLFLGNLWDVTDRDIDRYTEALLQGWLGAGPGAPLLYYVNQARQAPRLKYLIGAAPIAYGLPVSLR
active: [8] -0.371
inactive: ibrutinib -0.076 | [1] -0.335 | ralimetinib 0.002 | [2] 0.01 | [3] 0.04 | [4] -0.005 | [5] -0.036 | [6] -0.04 | [7] 0.076 | vemurafenib 0.049 | [9] 0.204 | barasertib 0.054 | [10] 0.039 | volasertib 0.09 | [11] -0.002 | [12] -0.047 | [13] -0.012 | saracatinib -0.065 | sotrastaurin -0.023
